Measured values: PubChem BioAssay (Tox21)
Results filed as inconclusive are left out. A number with no mark means an inactive call. The source made the active and inactive calls. The call rests on the fitted dose curve; in most records, active means well fitted activation curve with a large enough effect in the repeat runs; inconclusive means weak or mixed curves; inactive means no such curve, though single readings can be large or run the other way.

What follows are compounds tested against Nuclear receptor subfamily 1 group I member 3 (Homo sapiens) (UniProt Q14994) (assay: qHTS assay to identify small molecule agonists of the constitutive androstane receptor (CAR) signaling pathway (AID 1224839; further: nearly all actives have a fitted effect of over 15% in size;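 on activation: HepG2 cells stably carrying human CAR and a CYP2B6 luciferase reporter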)). Settings: HepG2 hCAR CYP2B6-luciferase, agonist mode, 24 h; series mostly up to 92.4 µM; activation: at the top concentration.
From the text: National Center for Advancing Translational Sciences [NCATS] NIH Chemical Genomics Center [NCGC] U.S. Environmental Protection Agency [EPA] National Institutes of Environmental Health Sciences [NIEHS] National Toxicology Program [NTP] Assay overview: The constitutive androstane receptor (CAR) is a nuclear receptor which regulates multiple drug metabolizing enzymes (DMEs) and transporters. Activating CAR will generally increase the transcription and subsequent translation of CYP2B6 and CYP3A4. These two DMEs represent about 50% of the drug metabolizing potential in the body. […] Recently, there have also been studies performed indicating CARs role in energy metabolism and cancer therapy. Therefore, inducing CARs activity could have a potential effect on diabetes and cancer. Identifying environmental toxins and compounds which modulate CAR, through the use of the Tox21 10K compound collection, will be an important step in determining the toxicity and potential therapeutic effects these factors will have on the human body.
Assay Protocol Summary: A double-stable (hCAR and CYP2B6-2.2kb) transfected cell line, derived from human hepatoma (HepG2) cells, was utilized for the duration of the quantitative high-throughput screens. The HepG2-CYP2B6-hCAR cells suspended in DMEM culture medium supplemented with 10% FBS, 5 ug/mL blasticidin, 0.5 mg/mL geneticin, 100 U/mL penicillin and 100 ug/mL streptomycin were dispensed at 2500 cells/4 uL/well in 1536-well white solid bottom plates using a Multidrop Combi. After the assay plates were incubated at 37 C/5% CO2 for 4 hrs, 23 nL of compounds at 15 concentrations (from 5-48 columns) or positive control (from 1 to 4 columns) were transferred to the assay plates using a Pintool station. One uL of PK11195, was added using a Flying Reagent Dispenser to generate a final concentration of 0.75 uM PK11195 inside each well. After a 24 hr incubation period at 37 C/5% CO2, four uL of ONE-Glo reagent was added into the assay plates using a Flying Reagent Dispenser. After a 30 min incubation period at room temperature, the luminescence intensity in the assay plates was measured using a ViewLux plate reader.
On the % scale 0 is the no-effect control and ±100 the full control effect; potency means the concentration at half of the fitted maximal effect.

Nuclear receptor subfamily 1 group I member 3 (Homo sapiens), sequence (Q14994 whole entry, looked up): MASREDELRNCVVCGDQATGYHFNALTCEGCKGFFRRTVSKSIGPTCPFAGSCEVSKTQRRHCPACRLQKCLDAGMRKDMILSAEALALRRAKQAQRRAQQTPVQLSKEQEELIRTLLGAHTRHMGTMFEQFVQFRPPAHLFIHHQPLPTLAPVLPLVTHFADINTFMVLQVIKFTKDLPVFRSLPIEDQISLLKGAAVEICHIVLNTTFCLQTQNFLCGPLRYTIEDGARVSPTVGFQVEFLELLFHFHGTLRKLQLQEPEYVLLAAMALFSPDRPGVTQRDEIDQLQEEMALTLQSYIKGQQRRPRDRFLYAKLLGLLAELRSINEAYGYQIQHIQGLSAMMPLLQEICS

Row | Structure (SMILES) | activation | Potency
1 | COC(C)(C)CCC[C@H](C)C/C=C/C(C)=C/C(=O)OC(C)C | 12.6% | 
2 | S=C=NCc1ccccc1 | 9.6% | 
3 | Nc1ccc([N+](=O)[O-])cc1[N+](=O)[O-] | -0.652% | 
4 | NCCCNCCCN | 1.42% | 
5 | CC(Cl)Cl | 5.39% | 
6 | [CH3][Sn]([CH3])([Cl])[Cl] |  | inactive
7 | COC(=O)C(Cl)C(=O)OC | 3.6% [at 42.5 µM] | 
8 | ClC=C(Cl)Cl | -0.174% | 
9 | CCOc1ccc(C(C)(C)COCc2cccc(Oc3ccccc3)c2)cc1 |  | 6.11 µM (active)
10 | CN(C)c1ccc(N(C)C)cc1 |  | 61.3 µM (active)
11 | CC(C)(CCl)C(=O)Cl | 3.18% | 
12 | COP(=S)(Oc1cc(Cl)c(Br)cc1Cl)c1ccccc1 (stereo not given) |  | 30.6 µM (active)
13 | C[C@H]1CNCCc2ccc(Cl)cc21 | -0.943% [at 42.5 µM] | 
14 | CCOP(=O)(OCC)O/C(=C/Cl)c1ccc(Cl)cc1Cl |  | 27.3 µM (active)
15 | CCCCCCCCOC(=O)c1ccc(C(=O)OCCCCCCCC)c(C(=O)OCCCCCCCC)c1 | -3.71% | 
16 | CC(=O)C(C)(C)C | 0.333% | 
17 | CCCCCCCCCC(=O)O[C@H]1CC[C@H]2[C@@H]3CCC4=CC(=O)CC[C@@H]4[C@H]3CC[C@]12C | -1.94% [at 42.5 µM] | 
18 | O=C1NCN(c2ccccc2)C12CCN(CCCOc1ccc(F)cc1)CC2 | -12.9% [at 42.5 µM] | 
19 | II | 11% | 
20 | O=S(=O)(O)C(F)(F)C(F)(F)C(F)(F)C(F)(F)F |  | 32.5 µM (active)

Row | Structure (SMILES) | activation | Potency
21 | C=CC(=O)OC(C)(C)C | 1.35% | 
22 | IC(I)=C(I)I | -22.7% | 
23 | CCCCCC[N+](=O)[O-] | -0.357% | 
24 | CC(=O)c1cc2c(cc1C)C(C)(C)C(C)CC2(C)C (stereo not given) |  | 24.3 µM (active)
25 | CC1(C)CCC(Cc2ccc(Cl)cc2)C1(O)Cn1cncn1 (stereo not given) | 2.04% | 
26 | ClCc1ccccc1 | -2.64% | 
27 | CC(C)(OO)c1ccccc1 | -1.37% | 
28 | Sc1ccccc1Cl | -1% [at 42.5 µM] | 
29 | Brc1ccccc1 | -0.708% | 
30 | CC1CC(CC2CCC(N)C(C)C2)CCC1N (stereo not given) | -4.81% | 
31 | CCOP(=S)(OCC)SCn1nnc2ccccc2c1=O |  | 24.3 µM (active)
32 | NC(=O)C(Cl)(Cl)Cl | 1.36% | 
33 | O=[Se]=O | -12.5% [at 42.5 µM] | 
34 | CCCCc1c(C)nc(NCC)nc1OS(=O)(=O)N(C)C |  | 21.7 µM (active)
35 | CC1Sc2c(C(=O)O)c(=O)c3cc(F)c(N4CCNCC4)cc3n21 (stereo not given) | -3.37% [at 42.5 µM] | 
36 | O=C1C(Cl)C(CCl)CN1c1cccc(C(F)(F)F)c1 (stereo not given) | 5.04% | 
37 | O=[N+]([O-])c1ccc(F)c([N+](=O)[O-])c1 | 3.53% | 
38 | CCC(Br)(CC)C(=O)NC(N)=O | -0.858% | 
39 | C=CCCl | 2.92% | 
40 | N#C/C(N)=C(/N)C#N | 3.37% | 
